Measured values from PubChem BioAssay (NCI).
About 83,000 compounds went through this panel and 20% of them were active in at least one assay; those are over-represented in the sample as a whole.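 Assay: single dose, 48 h. Readout: percent growth (0 = no net growth; negative = cell death). Active: <10.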 The source made the active and inactive calls.

How the values were obtained:
Experiment in all cases: NCI-60 one-dose screen, 48 h (100 = growth as untreated, 0 = no growth, -100 = all killed)
[1] = test system: DU-145 prostate; conditions: 10 µM unless noted
[2] = test system: K-562 leukemia; conditions: 10 µM unless noted
[3] = test system: MALME-3M melanoma; conditions: 10 µM unless noted
[4] = test system: RXF 393 renal; conditions: 10 µM unless noted
[5] = test system: SF-268 CNS; conditions: 10 µM unless noted
[6] = test system: SF-295 CNS; conditions: 10 µM unless noted
[7] = test system: SF-539 CNS; conditions: 10 µM unless noted
[8] = test system: UACC-257 melanoma; conditions: 10 µM unless noted
[9] = test system: M14 melanoma; conditions: 10 µM unless noted
[10] = test system: HCT-15 colon; conditions: 10 µM unless noted
[11] = test system: HT29 colon; conditions: 10 µM unless noted
[12] = test system: SNB-75 CNS; conditions: 10 µM unless noted
[13] = test system: SNB-19 CNS; conditions: 10 µM unless noted
[14] = test system: U251 CNS; conditions: 10 µM unless noted
[15] = test system: PC-3 prostate; conditions: 10 µM unless noted
[16] = test system: SK-MEL-5 melanoma; conditions: 10 µM unless noted
[17] = test system: UACC-62 melanoma; conditions: 10 µM unless noted
[18] = test system: LOX IMVI melanoma; conditions: 10 µM
[19] = test system: SK-MEL-28 melanoma; conditions: 10 µM unless noted
[20] = test system: MDA-MB-231 breast; conditions: 10 µM unless noted

Measured: growth

COC(=O)c1cccc([N+](=O)[O-])c1
inactive: [1] 105% | [2] 120% | [3] 102% | [4] 108% | [5] 102% | [6] 105% | [7] 98.5% | [8] 95.5% | [9] 105% | [10] 105% | [11] 101% | [12] 120% | [13] 98.6% | [14] 97.4% | [15] 97.4% | [16] 98.9% | [17] 98.7% | [18] 100% | [19] 102%

CS(=O)(=O)c1ccc(/C=C\C(=O)O)cc1
inactive: [1] 104% | [2] 122% | [20] 110% | [4] 95.7% | [5] 94.1% | [6] 103% | [7] 91.8% | [8] 99.7% | [9] 94.9% | [10] 96.1% | [11] 104% | [12] 80.2% | [13] 102% | [14] 104% | [15] 98.1% | [16] 99.5% | [17] 111% | [18] 98% | [19] 105%

Cn1c(=O)[nH]c2ccccc2c1=O
inactive: [1] 104% | [2] 103% | [3] 100% | [4] 102% | [5] 107% | [6] 94.4% | [7] 98.8% | [8] 102% | [9] 107% | [10] 101% | [11] 98.4% | [12] 91% | [14] 93.6% | [15] 130% | [16] 101% | [17] 102% | [19] 117%

Nc1cc2c(cc1Cl)C(=O)c1ccccc1C2=O
active: [7] -82% | [14] -34.1%
inactive: [1] 67.7% | [2] 72.4% | [3] 64.7% | [4] 72.2% | [5] 44.5% | [6] 35.4% | [8] 89.8% | [9] 85.3% | [10] 70.6% | [11] 83.8% | [12] 30.9% | [13] 36.2% | [15] 72.5% | [16] 91.9% | [17] 73.2% | [19] 101%

COc1ccc(/C=C\C(=O)/C=C/c2ccc(OC)cc2)cc1
inactive: [1] 96.4% | [3] 95.1% | [4] 100% | [5] 105% | [6] 101% | [7] 62.8% | [8] 106% | [9] 40.2% | [12] 103% | [14] 63.8% | [15] 62.3% | [16] 91.7% | [17] 70.4% | [19] 106%
active: [2] 9.76% | [10] -13.7%

CNc1ccccc1C(N)=O
inactive: [1] 107% | [2] 108% | [3] 97.9% | [4] 98.1% | [5] 100% | [6] 95.5% | [7] 97.6% | [8] 98.4% | [9] 96.2% | [10] 101% | [12] 91.8% | [13] 94.8% | [14] 92.8% | [15] 116% | [16] 101% | [17] 93.8% | [19] 107%

O=C(O)c1ccc([N+](=O)[O-])cc1S(=O)(=O)O
inactive: [1] 104% | [2] 107% | [3] 108% | [4] 114% | [5] 98% | [6] 102% | [7] 107% | [8] 100% | [9] 108% | [10] 106% | [11] 99% | [12] 118% | [13] 105% | [14] 94.9% | [15] 100% | [16] 99.7% | [17] 101% | [18] 98.1% | [19] 103%

CC(=O)NC(O)C(Cl)Cl (stereo not drawn)
inactive: [1] 99.2% | [2] 84.3% | [3] 96.7% | [4] 113% | [5] 95% | [6] 93.6% | [7] 90.6% | [8] 107% | [9] 110% | [10] 102% | [11] 105% | [12] 103% | [13] 106% | [14] 91.4% | [15] 96.4% | [16] 102% | [17] 106% | [18] 87.8% | [19] 103%

CSc1nc2[nH]ncc2c(=O)[nH]1
inactive: [1] 104% | [2] 113% | [3] 101% | [4] 92.6% | [5] 95.2% | [6] 96.2% | [7] 96% | [8] 109% | [9] 92.1% | [10] 99.7% | [11] 107% | [12] 103% | [13] 103% | [14] 103% | [15] 107% | [16] 92.8% | [17] 107% | [18] 97.2% | [19] 106%

O=S(=O)(c1ccc(NC(=S)NCc2cccnc2)cc1)N1CCCCC1
inactive: [1] 46.9% | [2] 33% | [3] 90.3% | [20] 95.1% | [5] 72.6% | [7] 31.9% | [8] 101% | [9] 39.7% | [10] 57.2% | [11] 55.2% | [12] 78.4% | [15] 25.3% | [16] 74.2% | [17] 93.7% | [18] 56.5% | [19] 92.6%

Nc1nnc2cc(F)ccc2n1
inactive: [1] 102% | [2] 97.2% | [3] 107% | [20] 102% | [5] 99.6% | [7] 107% | [8] 110% | [9] 99.3% | [10] 99.4% | [11] 111% | [12] 75.1% | [13] 99.2% | [14] 110% | [16] 114% | [17] 105% | [18] 96.3% | [19] 108%

C=CC1=NC(C)(C)CC(C)O1 (stereo not drawn)
inactive: [1] 113% | [2] 107% | [3] 107% | [20] 110% | [5] 109% | [7] 97.8% | [8] 95.4% | [9] 112% | [10] 98.9% | [11] 106% | [12] 72% | [13] 99.5% | [15] 102% | [16] 105% | [17] 100% | [18] 98.4% | [19] 96.6%

OC1Cc2ccccc2C1
inactive: [1] 103% | [2] 48.3% | [3] 95.2% | [4] 101% | [5] 102% | [6] 95.2% | [7] 97.1% | [8] 90.9% | [9] 94.9% | [10] 93.3% | [11] 100% | [12] 93.6% | [13] 100% | [14] 105% | [15] 95.4% | [16] 101% | [17] 95.6% | [18] 93.3% | [19] 102%

Clc1cccc(Cl)c1C1CSc2ccccc2N=C1c1ccccc1 (stereo not drawn)
inactive: [1] 59.6% | [3] 110% | [20] 70.5% | [5] 73.4% | [7] 101% | [8] 51.4% | [9] 86.6% | [10] 54.7% | [11] 26.8% | [12] 64.9% | [13] 97.4% | [15] 55% | [16] 86.8% | [17] 68.9% | [19] 90.4%
active: [2] 4.38% | [18] -4.86%

CC(C)(N)CO[C@H]1C[C@H]2CC[C@@]1(C)C2(C)C
inactive: [1] 102% | [2] 123% | [3] 97.1% | [4] 87.6% | [5] 91.5% | [6] 97.7% | [7] 99.4% | [8] 97.1% | [9] 90% | [10] 90.7% | [12] 89.3% | [13] 103% | [15] 88.8% | [16] 86.1% | [17] 101% | [18] 98.6% | [19] 94.7%

O=c1nc(Nc2cccc(Cl)c2)oc2cc(Cl)oc(=O)c12
inactive: [1] 113% | [2] 81.6% | [20] 50.9% | [4] 42.5% | [5] 66.9% | [7] 79.8% | [8] 87% | [9] 66.2% | [10] 83.4% | [11] 85.5% | [12] 67.2% | [13] 94.3% | [14] 79.6% | [15] 61.8% | [16] 106% | [17] 78.7% | [18] 73.5% | [19] 85.5%

N#C/C(=C\NC(=S)N=Nc1c(O)[nH]c2ccccc12)c1nc2ccccc2s1
inactive: [1] 113% | [2] 101% | [20] 87.9% | [4] 101% | [5] 102% | [6] 107% | [7] 103% | [8] 94.9% | [9] 101% | [10] 101% | [11] 106% | [12] 85.1% | [13] 104% | [14] 92.5% | [16] 94.9% | [17] 94.3% | [18] 96.6% | [19] 112%

c1cc(CNCCNCc2ccncc2)ccn1
inactive: [1] 115% | [2] 108% | [20] 104% | [4] 107% | [5] 104% | [6] 104% | [7] 105% | [8] 93.7% | [10] 110% | [11] 109% | [12] 92.5% | [13] 104% | [14] 101% | [15] 92.1% | [16] 107% | [17] 101% | [19] 101%

CCOc1ccncc1[N+](=O)[O-]
inactive: [1] 108% | [2] 100% | [20] 114% | [4] 113% | [5] 103% | [6] 108% | [7] 108% | [8] 95.2% | [9] 106% | [10] 110% | [11] 107% | [12] 101% | [13] 125% | [14] 96.9% | [15] 106% | [16] 106% | [17] 100% | [18] 99.6% | [19] 102%
